Shown are actives, neighbours in structure and some others; about 4.8% of the full set was active somewhere.
NALP1 inh = NALP1 inhibition; S. cerevisiae NALP1/ASC/caspase-1 growth, X-gal OD620, 72 h; inhibition, % at 10 µM; 0.61% of 280,000 active; in the data active = inhibition mostly above about 24%, no sharp cut-off; inactive = mostly below about 32%
tim23-1 inh = growth inhibitors of tim23-1 mutant yeast; S. cerevisiae tim23-1 growth, BacTiter-Glo luminescence, 24 h; inhibition, % at 20 µM; 1.3% of 330,000 active;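 active = growth inhibition of the mutant yeast at or above 50%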;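 also: temperature-sensitive mutant grown at 25 °C; plate controls were DMSO-treated mutant yeast for no effect and medium wells lacking yeast for full effect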
TIM10 inh = inhibits growth of TIM10 yeast strain. inhibition, % at 10 µM. S. cerevisiae TIM10 strain growth, BacTiter-Glo luminescence, 24 h. AID 463195. 1.4% of 330,000 active;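 active = inhibition of 40% or more at the single tested concentration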;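 also: wild-type TIM10 isogenic control strain grown at permissive 25 °C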
SKKanGAS inh = blocks kanamycin growth of S. pyogenes SKKanGAS strain. 1.3% of 300,000 active. inhibition, % at 7.5 µM. BacTiter-Glo, 6 h;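 active = mean replicate score, as percent of positive control median, at least 50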;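 also: strain carries kanamycin resistance gene driven by streptokinase promoter and grows in 40 µg/ml kanamycin; loss of luminescence reflects streptokinase promoter inhibition or plain growth inhibition; 0% = median of DMSO wells and 100% = positive control at its reference dose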
tim10-1 inh = growth inhibitors of tim10-1 mutant yeast | AID 463190 | 2.2% of 330,000 active | inhibition, % at 20 µM | S. cerevisiae tim10-1 ts strain growth, BacTiter-Glo, 24 h;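 active = inhibition of at least 40%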;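 also: mutant grown at 25 °C; 0% = DMSO wells with yeast and 100% = wells holding no yeast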
PfHsp90 set2 = reduces growth (ATP signal) of yeast expressing P. falciparum Hsp90. S. cerevisiae expressing PfHsp90, BacTiter-Glo ATP, 48 h; yeast lacking PDR1 and PDR3 efflux regulators. 0.32% of 310,000 active. inhibition, % at 9.4 µM;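 active = every replicate shows inhibition above about 80%, whatever the replicate mean, limit read from the data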;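 also: 0% = DMSO neutral controls and 100% = 20 µM radicicol positive controls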
* = called active by the depositor; . = no result given.

SMILES	NALP1 inh	tim23-1 inh	TIM10 inh	SKKanGAS inh	tim10-1 inh	PfHsp90 set2
CN1C(=O)CSc2ccc(NC(=O)NCc3ccccc3)cc21	-1	8	-5	1	13	-4
COc1ccc(OC)c(C(c2nnnn2CC2CCCO2)N2CCN(C3CCCC3)CC2)c1 (stereo not drawn)	14	15	6	-12	8	-14
S=c1[nH]cnc2scc(-c3ccc(Cl)cc3)c12	0	-9	-24	76*	7	.
CC(C)C[C@H](NC(=O)c1[nH]cnc1C(=O)N[C@H](C)c1ccccc1)C(=O)OCc1ccccc1	-2	12	-2	73*	12	-7
Cc1cc(C)n(-c2nc(SCC(=O)O)c3c4c(sc3n2)COC(C)(C)C4)n1	-14	4	8	70*	13	32
N#C/C(=C\c1ccc(-c2ccccc2)o1)C(=O)Nn1cnnc1	3	12	14	-8	7	15
Cc1ccc(C(=O)Nc2ccc3ccccc3n2)cc1	18	19	-8	-5	15	0
CC1=C(CC(=O)c2ccc(Cl)cc2)C(=O)c2ccccc2C1=O	-8	20	12	45	23	-17
Cc1cc(=O)oc2cc(OCC(=O)N3CCN(C(=O)C4COc5ccccc5O4)CC3)ccc12 (stereo not drawn)	13	4	7	78*	3	-12
O=C(CCC(NC(=O)OCc1ccccc1)C(=O)OCC(=O)N1CCCCC1)OCC(=O)N1CCCCC1 (stereo not drawn)	5	8	14	4	10	-16
CC(C)C[C@H](NC(=O)c1[nH]cnc1C(=O)Nc1ccc(Cl)cc1)C(=O)OC(C)(C)C	.	25	11	60*	20	-9
CCCc1nc2ccccc2n1CCOc1ccccc1	16	22	14	12	35	-28
COc1ccc(C(NC(C)=O)c2ccc3cccnc3c2O)c(OC)c1 (stereo not drawn)	1	-11	1	12	14	.
N#C/C(=C\c1ccc(O)c([N+](=O)[O-])c1)C(=O)NCc1ccccc1	1	20	1	5	15	-16
Cc1nn(C)cc1/C=N/NC(=S)Nc1ccc(Cl)cc1Cl	16	24	9	4	27	-9
OC(COc1cccc2ccccc12)CN1CCN(c2ccccc2)CC1 (stereo not drawn)	6	33	-8	4	-22	-7
COCCNC(=S)N1CCN(S(=O)(=O)c2ccc(Cl)s2)CC1	3	10	8	-4	14	-15
C#CCNC(=O)C1=C[C@@H](C(C)(C)C)C[C@@H](OCc2ccc(CO)cc2)O1	30*	20	5	6	-2	12
CC12CCC(C/C1=N\N=C1\NC(=O)/C(=C\c3cccc(Br)c3)S1)C2(C)C (stereo not drawn)	27	19	16	104*	-5	5
COc1ccc(-c2nc(-c3ccc(NC(=O)c4ccncc4)cc3)no2)cc1OC	25	25	16	55*	38	3
CC(C)OC(=O)c1c(N)n(CCCN2CCOCC2)c2nc3ccccc3nc12	32	5	8	-2	4	-10
CCCSC(=S)c1c(C)[nH]n(-c2ccccc2)c1=O	-8	14	17	89*	14	-58
Cc1cc(OCc2nn[nH]n2)c2c(C)c(Cc3ccccc3)c(=O)oc2c1	-14	14	6	4	-9	.
COc1ccc(C(=O)NNC(=S)NC(=O)/C=C/c2cccs2)cc1	-20	-13	-14	62*	11	-38
COC(=O)c1ccc(CSc2n[nH]c(=S)s2)o1	-8	6	10	63*	2	25
SMILES	NALP1 inh	tim23-1 inh	TIM10 inh	SKKanGAS inh	tim10-1 inh	PfHsp90 set2
O=C(Nc1ccc(Br)cn1)c1ccc(Br)s1	-4	27	10	-7	3	12
CCCCCCOc1ccc(/C(C)=N/NC2=NCCN2)cc1	88*	48	-41	4	-120	30
COc1cc2c3nnc(-c4ccc(F)cc4)c-3cn(Cc3ccc(F)cc3)c2cc1OC	35*	17	1	2	7	-18
Cc1c(C(=O)NNC(=S)NCc2ccc(Cl)cc2)oc2ccccc12	2	8	-1	82*	23	-56
c1cc2c(cc1C1CCCCC1)c1c3n2CCCNC3CCC1 (stereo not drawn)	41*	10	9	25	-5	-3
O=C(CN1C(=O)NC2(CCCC2)C1=O)Nc1ccc(Cl)c(C(F)(F)F)c1	-4	0	-3	-7	-28	27
O=c1c2c(nc3c(-c4ccc(Cl)cc4)c[nH]n13)CCCC2	-2	7	21	71*	22	-3
Cc1ccccc1OCC(=O)Nc1ccc(C(=O)Nc2ccccc2C(=O)O)cc1	-26	3	13	59*	-12	16
CC(C)(C)OC(=O)N1CCC(c2cc(=O)n3[nH]cc(C(=O)Nc4ccc(F)c(Cl)c4)c3n2)CC1	6	13	12	68*	7	-25
COc1ccc(NC(=O)N2CCCc3ccccc32)c(OC)c1	-2	29	10	12	23	9
Cc1onc(-c2ccccc2)c1CNC(=O)Nc1ccc(F)cc1F	12	13	7	-2	7	20
COc1ccc2oc(C)c(C(=O)c3ccccc3)c2c1	.	4	-21	14	-9	-1
N/C(=N/OC(=O)c1ccccc1Cl)c1nonc1N	0	22	17	34	24	58
Cc1ccc(OCC(=O)N(c2ccccn2)C2CCCCC2)c(C)c1	44*	36	14	-12	31	12
O=C(N/N=C/c1ccc([N+](=O)[O-])cc1)c1cccc2cc[nH]c12	4	-12	12	1	-6	-14
Cn1c(=O)[nH]c(=O)c2c1nc(N1CCC(Cc3ccccc3)CC1)n2Cc1ccccc1	-18	15	7	53*	24	-6
Cc1cc(OCCCC(=O)N2CCCCC2)cc(C)c1Cl	21*	4	13	-10	20	.
NC(=S)N/N=C/c1coc2ccc(F)cc2c1=O	.	48	29	-19	9	.
O=C1C=CC(=O)N1Cc1ccccc1	5	20	13	-2	37	110*
O=C(O)CSc1ncnc2scc(-c3ccccc3)c12	-4	10	10	2	5	-2
COc1c(N2CCNC(C)C2)c(F)cc2c(=O)c(C(=O)O)cn(C3CC3)c12 (stereo not drawn)	.	3	3	105*	-9	.
Cc1noc(NC(=O)c2ccccc2Cl)c1C#N	32	12	-6	-3	-7	8
Cc1ccc(C)c(/C=N/n2cc(-c3ccccc3)[nH]c2=S)c1	-6	3	35	35	35	-19
CC(C)Cc1nc(N2CCCCC2)c(C#N)c2c1CCC2	0	-10	13	51*	4	4
CN(C)c1ccc(/C=C/c2c([N+](=O)[O-])c(=O)n(C)c(=O)n2C)cc1	16	-6	-1	52*	-8	3
